Reference: PubChem BioAssay (NCATS)
Results filed as inconclusive are left out. Active and inactive are the calls of the source. Calls follow the shape of the dose curve; as a rule, active = well fitted inhibition curve with a large enough effect; inconclusive = small, poorly fitted or top-dose-only effect; inactive = flat fitted curve, though single readings scatter.

Columns and labels:
[1] = system: CRL-7250; assay: Cytotoxic Profiling of Annotated Libraries Using Quantitative High-Throughput Screening (AID 1296008); conditions: Five cell lines viability, CellTiter-Glo ATP luminescence, 48-72 h; max response: stronger effect = lower value; as to max response: % is scaled to controls: 0 for no effect and ±100 for the full control effect
Outline: (§1)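 Compounds were pin-transferred onto cells and incubated 48 or 72 hr at 37 degree Celsius, 95% humidity. CellTiter-Glo was added, plates sat 10 min at room temperature, then ATP-coupled luminescence was imaged as the viability read-out.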

[2] = system: HaCat; assay: as above; conditions: Five cell lines viability, CellTiter-Glo ATP luminescence, 48-72 h; max response: stronger effect = lower value
Outline: as §1

[3] = system: KB-3-1; assay: as above; conditions: Five cell lines viability, CellTiter-Glo ATP luminescence, 48-72 h; max response: stronger effect = lower value
Outline: as §1

[4] = system: MCC-13; assay: qHTS assay to identify novel small-molecules to repurpose for Merkel cell carcinoma treatment (AID 1296009); conditions: MCC and control cell lines, CellTiter-Glo viability, 72 h; series mostly up to 46 µM
Outline: (§2)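 qHTS format: cells treated with library compounds in DMSO across 8 (NPC) or 11 (MIPE) concentrations. Readout after 72 hr at 37 degree celsius was CellTiter-Glo luminescence.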

[5] = system: MCC-26; assay: as above; conditions: MCC and control cell lines, CellTiter-Glo viability, 72 h; series mostly up to 46 µM
Outline: as §2

[6] = system: MKL-1; assay: as above; conditions: MCC and control cell lines, CellTiter-Glo viability, 72 h; series mostly up to 46 µM
Outline: as §2

[7] = system: MKL-2; assay: as above; conditions: MCC and control cell lines, CellTiter-Glo viability, 72 h; series mostly up to 46 µM
Outline: as §2

[8] = system: NIH3T3; assay: Cytotoxic Profiling of Annotated Libraries Using Quantitative High-Throughput Screening (AID 1296008); conditions: Five cell lines viability, CellTiter-Glo ATP luminescence, 48-72 h; max response: stronger effect = lower value; as to max response: % is scaled to controls: 0 for no effect and ±100 for the full control effect
Outline: as §1

[9] = system: HACAT; assay: qHTS assay to identify novel small-molecules to repurpose for Merkel cell carcinoma treatment (AID 1296009); conditions: MCC and control cell lines, CellTiter-Glo viability, 72 h; at 44.8 µM (top of the series) unless noted
Outline: as §2

[10] = system: HEK293; assay: Cytotoxic Profiling of Annotated Libraries Using Quantitative High-Throughput Screening (AID 1296008); conditions: Five cell lines viability, CellTiter-Glo ATP luminescence, 48-72 h; max response: stronger effect = lower value; as to max response: % is scaled to controls: 0 for no effect and ±100 for the full control effect
Outline: as §1

[11] = system: HEK293T; assay: qHTS assay to identify novel small-molecules to repurpose for Merkel cell carcinoma treatment (AID 1296009); conditions: MCC and control cell lines, CellTiter-Glo viability, 72 h; at 44.8 µM (top of the series) unless noted
Outline: as §2

[12] = system: P94_40; assay: qHTS profiling for inhibitors of Plasmodium falciparum proliferation (AID 504749); conditions: P. falciparum in erythrocytes, SYBR Green DNA, 72 h; series mostly up to 28.7 µM
Outline: (§3)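 Parasite proliferation within erythrocytes, 72 h exposure. Endpoint: SYBR Green I fluorescence after overnight lysis at room temperature. Controls: 0.29 uM artemisinin, DMSO.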

[13] = system: PAD; assay: as above; conditions: P. falciparum in erythrocytes, SYBR Green DNA, 72 h; series mostly up to 28.7 µM
Outline: as §3

[14] = system: PC15; assay: as above; conditions: P. falciparum in erythrocytes, SYBR Green DNA, 72 h; series mostly up to 28.7 µM
Outline: as §3

[15] = system: PC26; assay: as above; conditions: P. falciparum in erythrocytes, SYBR Green DNA, 72 h; series mostly up to 28.7 µM
Outline: as §3

[16] = system: PC49; assay: as above; conditions: P. falciparum in erythrocytes, SYBR Green DNA, 72 h; series mostly up to 28.7 µM
Outline: as §3

[17] = system: SC27B; assay: as above; conditions: P. falciparum in erythrocytes, SYBR Green DNA, 72 h; series mostly up to 28.7 µM
Outline: as §3

[18] = system: TAB109; assay: as above; conditions: P. falciparum in erythrocytes, SYBR Green DNA, 72 h; series mostly up to 28.7 µM
Outline: as §3

[19] = system: TAB113; assay: as above; conditions: P. falciparum in erythrocytes, SYBR Green DNA, 72 h; series mostly up to 28.7 µM
Outline: as §3

[20] = system: TAB165; assay: as above; conditions: P. falciparum in erythrocytes, SYBR Green DNA, 72 h; series mostly up to 28.7 µM
Outline: as §3
Also: nearly all actives have a fitted effect of over 60% in size.
Potency is read from the fitted curve at half-maximal effect.

CC(C)OC(=O)c1cc2c(OCC(O)CNC(C)(C)C)cccc2[nH]1 (stereo unspecified)
inactive: max response [1] -22.1% | max response [2] -9.3% | max response [3] -5.12% | Potency [4] | Potency [5] | Potency [6] | Potency [7]

CCN1CCN(c2cc(-c3ccc(F)cc3)c3c(n2)CCCCCC3)CC1
inactive: max response [1] 3.32% | max response [2] 0.965% | max response [3] -12.5% | outcome [8] | Potency [4] | Potency [5] | Potency [6] | Potency [7]

CCc1cc2cc(OC)c(OC)cc2c(Cc2ccccc2)n1
inactive: outcome [1] | outcome [2] | max response [8] -13.3% | outcome [9] | Potency [4] | Potency [5] | Potency [6]

CCCCC(=O)OCC(=O)[C@H]1[C@H](C)C[C@H]2[C@@H]3C[C@H](F)C4=CC(=O)C=C[C@]4(C)[C@@]3(F)[C@@H](O)C[C@@]21C
inactive: max response [1] -1.6% | max response [2] 1.04% | max response [3] -3.44% | max response [8] -6.1% | Potency [4] | Potency [5] | Potency [6] | Potency [7]

O=C(NO)c1ccccc1
inactive: max response [1] -19.7% | max response [2] 4.14% | max response [3] -12.1% | max response [8] -4.92% | Potency [4] | Potency [5] | Potency [6]

CN(C)CCOC(c1ccccc1)c1ccc(Br)cc1 (stereo unspecified)
inactive: max response [1] -20.9% | max response [2] 1.11% | max response [8] -1.24% | Potency [4] | Potency [5] | Potency [6]

CC1CCCCN1CCCOC(=O)c1ccc(OC2CCCCC2)cc1 (stereo unspecified)
inactive: max response [1] -16.2% | outcome [2] | max response [8] -13.4% | outcome [9] | Potency [4] | Potency [5]

CN1CC[C@H](c2c(O)cc(O)c3c(=O)cc(-c4ccccc4Cl)oc23)[C@H](O)C1
active: Potency [1] 0.266 µM | Potency [2] 0.75 µM | Potency [3] 1.03 µM

Cc1ccc(CCn2c3c(c4cc(Cl)ccc42)CN(C)CC3)cn1
inactive: max response [1] -3.39% | outcome [2] | max response [8] 0.803% | outcome [9] | Potency [4] | Potency [5] | Potency [6]

CC(C)(C)c1ccc(C(=O)CCCCl)cc1
inactive: outcome [1] | max response [2] 3.33% | outcome [8] | Potency [4] | Potency [5] | Potency [6] | Potency [7]

CC(C)Cc1ccc(C(C)C(=O)OCc2ccccn2)cc1 (stereo unspecified)
inactive: max response [1] -2.57% | outcome [2] | max response [8] -1.73% | outcome [9] | Potency [4] | Potency [5] | Potency [6]

O=C1Nc2cc(Cl)ccc2Oc2ccccc21
inactive: outcome [10] | outcome [2] | max response [8] -1.14% | outcome [9] | outcome [11] | Potency [4] | Potency [5] | Potency [6] | Potency [7]

COC(=O)[C@H]1[C@H]2C[C@@H]3c4[nH]c5cc(OC)ccc5c4CCN3C[C@H]2C[C@@H](OC(=O)/C=C/c2ccc(O)c(OC)c2)[C@@H]1OC
inactive: Potency [4]
active: Potency [10] 9.44 µM

OC1(c2ccc(Cl)c(C(F)(F)F)c2)CCN(CCCC(c2ccc(F)cc2)c2ccc(F)cc2)CC1
active: Potency [10] 8.41 µM | Potency [3] 23.1 µM | Potency [4] 18.8 µM | Potency [6] 7.5 µM | Potency [7] 5.31 µM

Brc1ccccc1-c1ccccc1
inactive: max response [10] -9.62% | max response [2] -6.21% | max response [3] -3.53% | max response [8] -3.48% | Potency [4] | Potency [5] | Potency [6] | Potency [7]

O=C(c1cc(O)c(O)c(O)c1)c1ccc(O)c(O)c1O
inactive: max response [1] -19.4% | max response [2] -2.77% | Potency [4] | Potency [5]

OCc1c[nH]c2ccccc12
active: Potency [10] 21.7 µM | Potency [7] 24.3 µM
inactive: max response [3] -7.74% | Potency [4] | Potency [5]

OCCOCCN1CCN(C(c2ccccc2)c2ccc(Cl)cc2)CC1 (stereo unspecified)
inactive: max response [10] -4.98% | max response [2] -23.3% | max response [3] 15.7% | outcome [8] | Potency [4] | Potency [5] | Potency [6] | Potency [7]

Cc1cccc(N(C)C(=S)Oc2ccc3c(c2)C2CCC3C2)c1 (stereo unspecified)
active: Potency [1] 29.9 µM
inactive: max response [8] -24.5% | Potency [4] | Potency [5] | Potency [6]

O=C(Nc1ccc(Cl)cc1)Nc1ccc(Cl)c(Cl)c1
active: Potency [12] 2.82 µM | Potency [13] 2.24 µM | Potency [14] 2.51 µM | Potency [15] 1.51 µM | Potency [16] 2.24 µM | Potency [17] 2.24 µM | Potency [18] 3.55 µM | Potency [19] 2.24 µM | Potency [20] 1.78 µM | Potency [10] 7.5 µM | Potency [6] 18.8 µM | Potency [7] 5.96 µM
